Test results as given in PubChem BioAssay (EPA / NIEHS).
Results filed as inconclusive are left out. The source made the active and inactive calls. The calls were made as follows: active = hit-call score of the fitted dose curve at least 0.9, where 1 is the maximum; inconclusive = response in the unintended direction; inactive = score below 0.9.

Assay: ACEA_ER_AUC_viability: ACEA Biosciences xCELLigence Real-Time Cell Analysis on Estrogen Receptor Agonism for Viability (AID 2283782);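 also: continuous compound exposure with impedance area under curve over 80 h; hit means loss of impedance signal meaning reduced cell growth or viability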
Outline: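 T-47D; phenol red-free RPMI1640 + 10% CS-FBS; 8 conc., 1:4 serial, max 100 uM final, ≤0.5% DMSO; n = 2; continuous exposure; impedance monitored to 80 h post-dose; AUC vs DMSO.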

Which AC50 does the source give for N=C1N=C(N)c2ccccc21 here?
The AC50 was 74 µM (active).

With CCOC(=O)CC1(C)OCC(C)O1 (configuration not stated) as the compound, how does the outcome read?
Its outcome is “inactive”.

For O=[N+]([O-])c1cc(N(CCO)CCO)ccc1NCCO, which outcome is on record?
The outcome was “inactive”.

With CCCCOC(=O)C(C)OC(=O)CCC (configuration not stated) as the compound, how does the outcome read?
Its outcome is “inactive”.

For C=C(C)C(=O)OCCC[Si](OC)(OC)OC, which outcome is on record?
Its outcome is “inactive”.

Which AC50 does the source give for CC1=CC(O)CC(C)(C)C1 (configuration not stated) here?
Its AC50 is 71.8 µM (active).

For CC(C)CCCC(C)(C)O, which outcome is on record?
The outcome was “inactive”.

Which outcome does the source give for NC(=O)c1cnccn1 here?
The outcome was “inactive”.

With CCCCCCCCCCCCCCCCCC(=O)OCCCCCCCCCCCCCC(C)C as the compound, how does the AC50 read?
Its AC50 is 77 µM (active).

For O=c1cc[nH]cc1, which outcome is on record?
Its outcome is “inactive”.

With CCC=C(C)C=O as the compound, how does the outcome read?
Its outcome is “inactive”.

For O=C(O)C(F)(F)OC(F)(F)C(F)(F)OC(F)(F)C(F)(F)C(F)(F)C(F)(F)F, which outcome is on record?
Its outcome is “inactive”.

For O=C(O)CS, which outcome is on record?
The outcome was “inactive”.

Which outcome does the source give for O=C1OCc2ccccc21 here?
Its outcome is “inactive”.

For CCCCCC(=O)O[C@]1(C(C)=O)CC[C@H]2[C@@H]3CCC4=CC(=O)CC[C@]4(C)[C@H]3CC[C@@]21C, which AC50 is on record?
The AC50 was 49.8 µM (active).

For CCCCCCCCCCCCOCCOS(=O)(=O)O, which AC50 is on record?
The AC50 was 84.1 µM (active).

Which outcome does the source give for N[C@@H](CCC(=O)O)C(=O)O here?
The outcome was “inactive”.

With Cc1cc(O)c(C)c(C)c1O as the compound, how does the AC50 read?
Its AC50 is 76.1 µM (active).

Which outcome does the source give for CCC(=O)OC(C)(C)C1CC=C(C)CC1 (configuration not stated) here?
Its outcome is “inactive”.

For CCCCCCCCCCCCN1CCOCC1, which AC50 is on record?
Its AC50 is 80.3 µM (active).

For CC1COC(=O)O1 (configuration not stated), which outcome is on record?
The outcome was “inactive”.

Which outcome does the source give for CCCCCCC(O)CCOC(C)=O (configuration not stated) here?
The outcome was “inactive”.

Which outcome does the source give for NNC(=O)OCc1ccccc1 here?
The outcome was “inactive”.

For C1COCO1, which outcome is on record?
The outcome was “inactive”.

With c1ccc2c(c1)-c1ccc3ccc4cccc5cc-2c1c3c45 as the compound, how does the outcome read?
Its outcome is “inactive”.

For CCCCOCCOC(=O)c1ccccc1C(=O)OCCOCCCC, which outcome is on record?
The outcome was “inactive”.

For NC(=O)c1c(Cl)cccc1Cl, which outcome is on record?
Its outcome is “inactive”.
